Assay results as given in the supplement of paper PMC8975748.
Structures can show the parent of a compound that is named as a salt. ± gives the standard deviation of the averaged measurements.

Tests used:
[1] = system: Saccharomyces cerevisiae BY4741 SeMeCo community; experiment: mean cell size (pixel area) (pixels); higher = larger cells; settings: 10 µM; 24 h; SM minimal medium
Summary of the method: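 Mean cell pixel area per well was determined by automated confocal microscopy with Harmony analysis of paraformaldehyde-fixed cells. The cells, a Saccharomyces cerevisiae BY4741 community of four plasmids that each complement one auxotrophy and carry a fluorescent marker, were incubated for 24 h with drug at a final 10 µM in SM medium in 384-well plates. Numbers are averaged over 3 replicates. Same SeMeCo high-content imaging drug screen: Selleck FDA-approved drugs at 10 µM, 24 h in SM medium, 384-well plates, 3 replicates.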

[2] = system: Saccharomyces cerevisiae BY4741 SeMeCo community; experiment: z-score of subpopulation abundance vs DMSO median, subpopulation auxotrophic for M; higher = larger share of this subpopulation than in DMSO controls; settings: 10 µM; 24 h; SM minimal medium; subpopulation (auxotrophy): M
Summary of the method: (§1)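 Four plasmids, each restoring a single auxotrophy and encoding a distinct fluorescent protein, were carried by a Saccharomyces cerevisiae BY4741 community. After overnight growth to OD600 1.0 and dilution to 0.3, 70 µl per well was grown for 24 h in minimal SM medium on 384-well plates acoustically predosed with library drugs at 10 µM final. Following paraformaldehyde fixation, automated confocal microscopy was used, with single-auxotroph fluorescent strains defining thresholds and autofluorescence correction. Subpopulation abundance was then scored as a z-score against the vehicle-well median.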

[3] = system: Saccharomyces cerevisiae BY4741 SeMeCo community; experiment: z-score of subpopulation abundance vs DMSO median, subpopulation auxotrophic for L; higher = larger share of this subpopulation than in DMSO controls; settings: 10 µM; 24 h; SM minimal medium; subpopulation (auxotrophy): L
Summary of the method: as §1

[4] = system: Saccharomyces cerevisiae BY4741 SeMeCo community; experiment: z-score of subpopulation abundance vs DMSO median, subpopulation auxotrophic for U; higher = larger share of this subpopulation than in DMSO controls; settings: 10 µM; 24 h; SM minimal medium; subpopulation (auxotrophy): U
Summary of the method: as §1

[5] = system: Saccharomyces cerevisiae BY4741 SeMeCo community; experiment: z-score of subpopulation abundance vs DMSO median, subpopulation auxotrophic for H; higher = larger share of this subpopulation than in DMSO controls; settings: 10 µM; 24 h; SM minimal medium; subpopulation (auxotrophy): H
Summary of the method: as §1

[6] = system: Saccharomyces cerevisiae BY4741 SeMeCo community; experiment: z-score of subpopulation abundance vs DMSO median, subpopulation auxotrophic for LU; higher = larger share of this subpopulation than in DMSO controls; settings: 10 µM; 24 h; SM minimal medium; subpopulation (auxotrophy): LU
Summary of the method: as §1

[7] = system: Saccharomyces cerevisiae BY4741 SeMeCo community; experiment: z-score of subpopulation abundance vs DMSO median, subpopulation auxotrophic for HM; higher = larger share of this subpopulation than in DMSO controls; settings: 10 µM; 24 h; SM minimal medium; subpopulation (auxotrophy): HM
Summary of the method: as §1

[8] = system: Saccharomyces cerevisiae BY4741 SeMeCo community; experiment: z-score of subpopulation abundance vs DMSO median, subpopulation auxotrophic for HU; higher = larger share of this subpopulation than in DMSO controls; settings: 10 µM; 24 h; SM minimal medium; subpopulation (auxotrophy): HU
Summary of the method: as §1

[9] = system: Saccharomyces cerevisiae BY4741 SeMeCo community; experiment: z-score of subpopulation abundance vs DMSO median, subpopulation auxotrophic for UM; higher = larger share of this subpopulation than in DMSO controls; settings: 10 µM; 24 h; SM minimal medium; subpopulation (auxotrophy): UM
Summary of the method: as §1

[10] = system: Saccharomyces cerevisiae BY4741 SeMeCo community; experiment: z-score of subpopulation abundance vs DMSO median, subpopulation auxotrophic for HL; higher = larger share of this subpopulation than in DMSO controls; settings: 10 µM; 24 h; SM minimal medium; subpopulation (auxotrophy): HL
Summary of the method: as §1

[11] = system: Saccharomyces cerevisiae BY4741 SeMeCo community; experiment: z-score of subpopulation abundance vs DMSO median, subpopulation auxotrophic for HLU; higher = larger share of this subpopulation than in DMSO controls; settings: 10 µM; 24 h; SM minimal medium; subpopulation (auxotrophy): HLU
Summary of the method: as §1

[12] = system: Saccharomyces cerevisiae BY4741 SeMeCo community; experiment: z-score of subpopulation abundance vs DMSO median, subpopulation auxotrophic for HLM; higher = larger share of this subpopulation than in DMSO controls; settings: 10 µM; 24 h; SM minimal medium; subpopulation (auxotrophy): HLM
Summary of the method: as §1

[13] = system: Saccharomyces cerevisiae BY4741 SeMeCo community; experiment: z-score of subpopulation abundance vs DMSO median, subpopulation auxotrophic for LUM; higher = larger share of this subpopulation than in DMSO controls; settings: 10 µM; 24 h; SM minimal medium; subpopulation (auxotrophy): LUM
Summary of the method: as §1

[14] = system: Saccharomyces cerevisiae BY4741 SeMeCo community; experiment: z-score of subpopulation abundance vs DMSO median, subpopulation auxotrophic for HLUM; higher = larger share of this subpopulation than in DMSO controls; settings: 10 µM; 24 h; SM minimal medium; subpopulation (auxotrophy): HLUM
Summary of the method: as §1

[15] = system: Saccharomyces cerevisiae BY4741 SeMeCo community; experiment: z-score of subpopulation abundance vs DMSO median, subpopulation auxotrophic for LM; higher = larger share of this subpopulation than in DMSO controls; settings: 10 µM; 24 h; SM minimal medium; subpopulation (auxotrophy): LM
Summary of the method: as §1

[16] = system: Saccharomyces cerevisiae BY4741 SeMeCo community; experiment: z-score of prototroph abundance vs DMSO median; higher = larger share of this subpopulation than in DMSO controls; settings: 10 µM; 24 h; SM minimal medium; subpopulation (auxotrophy): Prototroph
Summary of the method: as §1

[17] = system: Saccharomyces cerevisiae BY4741 SeMeCo community; experiment: z-score of subpopulation abundance vs DMSO median, subpopulation auxotrophic for HUM; higher = larger share of this subpopulation than in DMSO controls; settings: 10 µM; 24 h; SM minimal medium; subpopulation (auxotrophy): HUM
Summary of the method: as §1

Compound	mean cell size [1]	z-score of subpopulation abundance [2]	z-score of subpopulation abundance [3]	z-score of subpopulation abundance [4]	z-score of subpopulation abundance [5]	z-score of subpopulation abundance [6]	z-score of subpopulation abundance [7]	z-score of subpopulation abundance [8]	z-score of subpopulation abundance [9]	z-score of subpopulation abundance [10]	z-score of subpopulation abundance [11]	z-score of subpopulation abundance [12]	z-score of subpopulation abundance [13]	z-score of subpopulation abundance [14]	z-score of subpopulation abundance [15]	z-score of prototroph abundance [16]	z-score of subpopulation abundance [17]
O=C(O)CCC(=O)c1ccc(-c2ccccc2)cc1 [Fenbufen]	12.8 ± 0.18	0.67	0.14	0.32	0.71	1.1	-0.02	0.87	-0.92	0.57	-0.12	0.59	-0.23	0.69	–	–	–
NCc1ccccc1CC(=O)N[C@@H]1C(=O)N2C(C(=O)O)=C(CSc3nnnn3CC(=O)O)CS[C@H]12 [Ceforanide]	–	-0.21	2.29	-0.98	2.15	0.89	1.01	0.2	-0.41	2.92	0.38	0.46	2.06	1.14	1.65	–	–
CCC[C@@H]1C[C@@H](C(=O)N[C@@H]([C@H]2O[C@H](SC)[C@H](O)[C@@H](O)[C@H]2O)[C@H](C)Cl)N(C)C1 [Clindamycin HCl]	12.61 ± 0.074	0.72	0.8	–	-0.08	-0.2	–	-0.26	0.35	–	-0.02	0.06	0.28	0.72	0.83	–	–
CC(C)Cc1ccc(C(C)C(=O)O)cc1 (stereo unspecified) [Ibuprofen]	13.04 ± 0.12	-0.51	-0.92	-1.82	-0.54	-2.51	-1.2	-2.1	-3.84	-0.54	-0.51	0.37	-2.23	-0.59	-0.71	–	–
Cc1onc(-c2ccccc2Cl)c1C(=O)N[C@@H]1C(=O)N2[C@@H]1SC(C)(C)[C@@H]2C(=O)O [Cloxacillin Sodium]	12.44 ± 0.058	0.44	0.15	0.9	-0.29	0.4	-0.01	0.86	1.46	-0.33	0.44	0.97	1.65	1.38	0.63	–	–
Cc1c(Cl)cccc1Nc1ccccc1C(=O)O [Tolfenamic Acid]	12.7 ± 0.24	-0.25	-2.08	0.15	-1.01	-1.24	-1.11	-0.34	–	-0.69	-1.46	-0.79	–	–	-1.47	1.21	–
O=C(O)c1cn(-c2ccc(F)cc2)c2cc(N3CCNCC3)c(F)cc2c1=O [Sarafloxacin HCl]	12.2 ± 0.18	-0.64	-0.74	0.41	–	-0.05	–	0.4	–	-0.42	-0.35	-0.84	0.54	-0.29	0.08	0.01	–
COc1ccc2cc([C@H](C)C(=O)O)ccc2c1 [Naproxen Sodium]	12.84 ± 0.07	0.17	0.02	-1.01	-0.42	-0.46	–	-1.5	-2.49	0.47	0	0.18	-0.75	-0.52	-0.16	1.33	–
Clc1ccc(CCC(Cn2ccnc2)Sc2c(Cl)cccc2Cl)cc1 (stereo unspecified) [Butoconazole]	12.08 ± 0.019	-8.6	2.88	–	36.2	-0.9	1.61	7.63	–	31.6	9.84	27.1	–	32.1	-2.25	–	–
COc1cc(NC(C)CCCN)c2ncccc2c1 (stereo unspecified) [Primaquine Diphosphate]	12.6 ± 0.24	1.17	-0.56	-1.22	0.32	-1.15	–	-1.2	-0.88	-0.43	-0.39	0.32	-0.75	-0.49	0.09	0.58	–
COc1cc(N)c(Cl)cc1C(=O)NC1CCN(CCCOc2ccc(F)cc2)CC1OC (stereo unspecified) [Cisapride]	12 ± 0.14	-1.29	0.11	-0.14	-0.08	-0.54	–	-0.01	-0.35	-0.95	0.37	-0.82	-0.18	-0.17	-0.7	–	–
Cc1c(OCC(F)(F)F)ccnc1C[S@@+]([O-])c1nc2ccccc2[nH]1 [Dexlansoprazole]	12.3 ± 0.13	-0.04	0.56	–	1.18	0.17	0	-0.32	-0.91	0.7	0.19	-0.96	–	-0.54	–	–	–
CCCN[C@H]1CCc2nc(N)sc2C1 [Pramipexole dihydrochloride]	12.3 ± 0.17	-0.32	-0.42	-0.06	–	-0.61	-0.31	0	0.32	0.19	-0.24	–	-0.25	0	-0.39	0.25	0.52
Nc1nc2[nH]cc(CCc3ccc(C(=O)N[C@@H](CCC(=O)O)C(=O)O)cc3)c2c(=O)[nH]1 [Pemetrexed Disodium Hydrate]	14.5 ± 0.077	-9.02	3.26	–	3.82	1.43	–	1.99	-7.6	5.03	11.4	1.25	-3.47	–	-3.99	3.18	–
CC(=O)C1C(=O)C=C(C)OC1=O (stereo unspecified) [Sodium dehydroacetate]	–	0.37	1.59	1.63	-1.35	2.06	–	0.24	–	0.4	1.27	0.13	1.14	1.61	0.56	-1.07	–
CCCN1CCCC[C@H]1C(=O)Nc1c(C)cccc1C [Ropivacaine HCl]	12.6 ± 0.13	0.95	0.47	0.42	-0.94	0.42	-0.41	-0.21	0.78	-0.74	-0.22	–	-0.08	0.18	0.37	-0.38	-0.03
